Test results published in PubChem BioAssay AID493214 (National Center for Advancing Translational Sciences (NCATS), 2011).
The source made the active and inactive calls. Calls follow the shape of the dose curve; as a rule, active = well fitted inhibition curve with a large enough effect; inactive = no such curve, though single readings can be large or run the other way.

These compounds were tested against 4'-phosphopantetheinyl transferase ffp (Bacillus subtilis) (UniProt Q9F4F7) (assay: Inhibitos of Bacillus subtilis Sfp phosphopantetheinyl transferase (PPTase): Dry Powder Followup). Details: purified Sfp PPTase enzyme assay, dry powder retest.
Chain of 4'-phosphopantetheinyl transferase ffp (Bacillus subtilis) (Q9F4F7 whole entry, looked up): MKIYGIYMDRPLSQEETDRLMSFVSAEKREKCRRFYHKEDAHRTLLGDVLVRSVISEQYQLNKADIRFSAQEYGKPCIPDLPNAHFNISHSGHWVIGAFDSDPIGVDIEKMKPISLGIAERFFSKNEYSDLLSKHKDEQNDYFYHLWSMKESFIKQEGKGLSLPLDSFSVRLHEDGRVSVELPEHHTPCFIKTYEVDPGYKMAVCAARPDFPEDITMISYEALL
Excerpt: The covalent attachment of a phosphopantetheinyl (4'-PP) arm to a variety of synthases and other proteins is a key posttranslational protein modification. The 4'-PP is installed on the proteins post-translationally from coenzyme A (CoA) on a conserved serine residue by action of phosphopantetheinyl transferase (PPTase) enzymes. Phosphopantetheinylation is essential for synthase activity, and removal of the PPTase gene precludes natural product synthesis in microorganisms, or in the case of fatty acid biosynthesis, renders the organism unviable. PPTase enzymes belong to a distinct structural superfamily. Within bacteria, these enzymes are grouped into two classes based upon primary structure, the AcpS-Type and Sfp-Type PPTases.
Sfp-type PPTases, corresponding to an activator of surfactin production in Bacillus subtilis, are responsible for modifying type I polyketide and nonribosomal peptide synthases of prokaryotes. Sfp-type PPTases are responsible for the activation of a variety of pathogen-associated virulence factors. Among these compounds are toxins such as mycolactone from Mycobacterium ulcerans, siderophores such as vibriobactin from Vibrio cholerae or mycobactin from Mycobacterium tuberculosis, as well as the mycolic acids which form the waxy cell wall of Mycobacteria. The biosyntheses of these natural products are considered attractive targets for drug design.
In search of small molecule Sfp-PPTase inhibitors, a fluorescence quenching assay was developed for detection of Bacillus subtilis Sfp-PPTase enzymatic activity in a miniaturized high-throughput format. The consensus ybbr acceptor peptide DALEFIASKLA was N-terminally labeled with Black Hole Quencher-2 (BHQ-2) and used in combination with rhodamine-labeled coenzyme A as a co-substrate.
Inhibition of Sfp-PPTase was detected by recording the fluorescence intensity change over a 30-minute reaction period at a 525 nm excitation and 598 nm emission. Reagents were supplied by Michael Burkart and Timothy Foley, University of California at San Diego.
This assay is a followup of dry powder purchasing, QC'ing of samples and retesting in the primary screening protocol.
Assay Buffer: 50 mM Hepes-Na pH 7.6, 10 mM MgCl2, 0.01% Nonidet P-40, and 0.01% BSA.
3 uL of Sfp-PPTase enzyme (final concentration 15 nM) and 1 uL of substrate mixture (final concentration for rhodamine-CoA and BHQ-2-YbbR 5 uM and 12.5 uM, respectively) dispensed in columns 1, 2, 5 - 48. Columns 1 and 2 used to generate neutral control (uninhibited reaction)
Three uL of reagents, consisting of buffer (in columns 3 and 4 as negative control) and Sfp-PPTase (in columns 1, 2, 5 - 48) were dispensed into 1,536-well Greiner black solid bottom plate. Compounds (23 nL) were transferred via Kalypsys pintool equipped with 1,536-pin array. The plate was incubated for 15 min at room temperature, followed by the addition of 1 uL substrate to start the reaction. The plate was then centrifuged at 1000 rpm for 15 seconds, and the fluorescence intensity recorded on a ViewLux High-throughput CCD imager (Perkin-Elmer) using standard BODIPY optics (525 nm excitation and 598 nm emission). The plate was then incubated for 30 minutes, and a second read on the ViewLux was performed. The fluorescence intensity difference over the 30-minute period was used to calculate the respective reaction rate for each well.

| Compound | Potency |
| --- | --- |
| O=C(CSc1ccccc1)Nc1nnc(COc2ccc(Cl)cc2)s1 | 6.63 µM (active) |
| COc1ccc(OC)c(Nc2nc(=O)c3cccnc3s2)c1 | 13.2 µM (active) |
| O=C(/C=C/c1ccccc1)Nc1cccc(S(=O)(=O)Nc2ccccc2F)c1 | 0.527 µM (active) |
| O=C(CSc1nc2scc(-c3ccco3)c2c(=O)n1-c1ccccc1)NCC1CCCO1 (centres undefined) | 3.32 µM (active) |
| CCOC(=O)c1c(NC(=O)c2ccccc2Cl)sc2c1CCc1ccccc1-2 | 2.64 µM (active) |
| O=C(Nc1ccc(F)cc1)C1=CC(=O)N2CCN=C2S1 | 11.8 µM (active) |
| CCC(C)(C)n1nnnc1C(c1ccc(O)c(OC)c1)N1CCc2ccccc2C1 (centres undefined) | 21 µM (active) |
| C(=C1\Nn2c(COc3ccccc3)nnc2S1)/c1ccccc1 | 5.27 µM (active) |
| COC(=O)Nc1sc2c(c1C(N)=O)CCC(C)C2 (centres undefined) | 26.4 µM (active) |
| S=C(Nc1ccccn1)c1ccccn1 | 26.4 µM (active) |
| CC(C)(C)Cc1nnc(NC(=O)CSc2ccccc2)s1 | 5.91 µM (active) |
| CNC(=O)c1c(N)sc2c1CCCCC2 | 8.35 µM (active) |
| CCN1CCN(C(=S)c2ccc(O)cc2)CC1 | 2.35 µM (active) |
| O=C(Nc1nnc(COc2ccc(Cl)cc2)s1)c1cccs1 | 18.7 µM (active) |
| CN(C)c1ccc(C(=S)N2CCN(Cc3ccccc3)CC2)cc1 | 5.27 µM (active) |
| CCOC(=O)c1cc(-c2ccccc2)sc1NC(=O)c1ccc(OC)cc1 | 23.5 µM (active) |
| c1csc(-c2nn3c(C4COc5ccccc5O4)nnc3s2)c1 (centres undefined) | 21 µM (active) |

| Compound | Potency |
| --- | --- |
| CCOC(=O)c1c(-c2ccc(C)o2)csc1NC(=O)CSc1nnnn1-c1ccccc1 | 2.35 µM (active) |
| COC(=O)c1sc(NC(=O)c2cc(-c3ccccc3)nc3ccccc23)c(C#N)c1C | 5.91 µM (active) |
| CCOC(=O)c1nc(NCc2ccccc2)sc1C | 16.7 µM (active) |
| Clc1ccccc1-c1nnc2n1N/C(=C/Cc1ccccc1)S2 | 2.96 µM (active) |
| FC(F)(F)C1CCCN(c2nsc3ccccc23)C1 (centres undefined) | 2.35 µM (active) |
| C(/Cc1ccccc1)=C1\Nn2c(Cn3cnc4ccccc43)nnc2S1 | 21 µM (active) |
| CCc1c(C)sc(NC(=O)C2CCCCC2C(=O)O)c1C(N)=O (centres undefined) | 2.35 µM (active) |
| Cc1ccc(C2=CSC(NC(=O)CSc3nncn3C)=NN2)cc1 | 21 µM (active) |
| Cc1ccnc(NC(=S)N2CCN(c3cccc(C(F)(F)F)c3)CC2)c1 | 14.8 µM (active) |
| Nc1c(C(=O)Nc2ccccc2F)sc2nc(-c3ccco3)ccc12 | 10.5 µM (active) |
| O=C(Nc1nnc(COc2ccc(Cl)cc2)s1)c1ccco1 | 14.8 µM (active) |
| CCOC(=O)c1c(C)[nH]c(C2=CSC(=NC3CC3)NN2)c1C | 18.7 µM (active) |
| O=C(CN1C(=O)CC(c2ccco2)Sc2ccccc21)Nc1ccccc1F (centres undefined) | 26.4 µM (active) |
| COC(=O)c1c(NC(=O)COC(=O)c2ccc(Cl)cc2[N+](=O)[O-])sc2c1CCCCC2 | 37.3 µM (active) |
| Cc1nc(SCC(=O)c2ccc(F)cc2)n[nH]1 | 83.5 µM (active) |
| CCOC(=O)c1c(-c2ccc(OC)cc2)csc1NC(=O)C1CCCO1 (centres undefined) | 14.8 µM (active) |
| O=C(CSc1ncnc2sc3c(c12)CCCCC3)NCc1ccco1 | 23.5 µM (active) |
